Source: PubChem (ICCB-Longwood Screening Facility, Harvard Medical School)
CapD inh = CapD enzyme inhibition; purified CapD enzyme, fluorescence intensity read-out; active compounds read low; z-score (concentration not given with the values); 0.23% of 140,000 active; AID 492967; in the data active = z-score mostly below about -2.9, no sharp cut-off; inactive = mostly above about -1.9
Large screens that a line does not name were inactive. The sample as a whole holds a higher share of hits than the screen did.

O=C(O)CSc1sc(=S)sc1SCC(=O)O	CapD inh -4.99
CC(C)(C)C(=O)Nc1ncnc2sc3c(c12)CCCC3	none
COC(=O)c1cccc(-c2ccc(/C=C3\SC(=N)N(c4nccs4)C3=O)o2)c1	none
Fc1cccc(Cl)c1CSCc1c(F)cccc1Cl	none
COC(CNC(=O)c1ccc2c(=O)n(Cc3ccco3)c(=S)[nH]c2c1)OC	none
Cc1cc(/C=C2\C(=O)NC(=S)N(c3cccc(Cl)c3)C2=O)c(C)n1-c1cc(C(=O)O)cc(C(=O)O)c1	CapD inh -5.9
O=C(NCCOc1ccc(Cl)cc1)c1ccccc1Cl	none
COc1cc(/C=C2\C(=O)NC(=S)N(c3ccc(Cl)cc3)C2=O)cc([N+](=O)[O-])c1O	none
CC(C)c1ccc(-c2c(C#N)c(N)nc3sc(C(=O)Nc4nccs4)c(N)c23)cc1	none
O=C1CSC(=S)N1/N=C/c1cc(Br)cc(Br)c1O	none
N#CC(C#N)=NNc1ccccc1C(N)=O	CapD inh -5.96
CSc1ccccc1-c1nc(-c2ccccc2)no1	none
COc1ccc(Nc2ccc3c(C(F)(F)F)cc(C(F)(F)F)nc3n2)cc1	none
Cc1ccc(-c2nc3ccccc3c(=O)o2)cc1	none
CCC(Cc1ccccc1)NC(=O)c1ccc2c(c1)NC(=O)c1ccccc1S2 (stereo not drawn)	none
O=C(CCS(=O)(=O)c1nc(-c2ccc3c(c2)OCO3)cc(C(F)(F)F)n1)Nc1ccc(OC(F)(F)F)cc1	none
CCC12CN3CC(CC)(CN(C1)C3c1ccccc1)C2O (stereo not drawn)	none
O=C1Nc2ccc(Br)cc2C1=Nc1ccc(Cl)cc1	none
COc1ccc(-n2c(SCC(=O)Nc3ccc(OC)cc3OC)nc3n[nH]c(C)c3c2=N)cc1	none
c1ccc(-c2nc(-c3cccc4ccccc34)[nH]c2-c2ccccc2)cc1	none
C=CCN1C(=O)NC(=O)/C(=C/c2ccco2)C1=O	none
CC(C)(C)OC(=O)NCC1CCC(C(=O)NCc2cccs2)CC1 (stereo not drawn)	none
CCOC(=O)c1cnc(N2CCc3ccccc3C2)nc1N	CapD inh -3.9
CC1(C(=O)NN)CC1C(=O)NN (stereo not drawn)	none
CC(OCc1ccccc1)C(NS(=O)(=O)c1ccc(Br)cc1)C(N)=O (stereo not drawn)	none
O=C(CSc1nccc(-c2cccnc2)n1)Nc1ccccc1	none
CC1CN(C(=O)COC(=O)c2cccc(Cl)c2)CC(C)O1 (stereo not drawn)	none
COC(=O)/C(C#N)=C1\NC(C)=NC(SC)=C1C#N	none
Cc1nn2c(=O)cc(CSc3nc4ccc(NC(=O)c5ccco5)cc4s3)nc2s1	none
Fc1ccc(Nc2nc3nonc3nc2Nc2ccc(F)cc2F)c(F)c1	none
O=C1c2ccccc2CC(=O)c2sccc21	CapD inh -6.75
O=c1[nH]c(O)c(/C=N/Nc2ccccc2)c(=O)[nH]1	none
O=c1c(=NNc2nn[nH]n2)c(=O)c2ccccc12	none
Cc1c(C(=O)N2CCN(Cc3ccc4c(c3)OCO4)CC2)sc2ncn(CC(=O)N3CCOCC3)c(=O)c12	none
CCC(=O)Nc1nnc(CCCn2c(-c3nonc3NC(=O)CC)nc3ccccc32)s1	none
COc1cccc(CNC(=O)C2=C(C)C(=O)OC23CCCCC3)c1OC	none
COCCOC(=O)C1=C(C)NC2=C(C(=O)CC(c3ccc(OC)c(OC)c3)C2)C1c1ccc(Cl)cc1Cl (stereo not drawn)	none
COc1cccc2c1CCN(C)C2=O	none
O=c1c2ccccc2c(-c2ccc(Cl)cc2)nn1-c1ccc(Cl)cc1	none
COc1ccccc1Cn1cccc1C1=NC(C)CO1 (stereo not drawn)	none
CCN(Cc1ccccc1)Cc1nnc(-c2ccccc2)o1	none
C=CCN(CC=C)C(=O)c1csc(Nc2ccc(OC)cc2)n1	none
N=C1S/C(=C/c2ccc(-c3cccc(C(=O)O)c3)o2)C(=O)N1c1nonc1N	CapD inh -6.1
CC1Cc2ccccc2N1C(=O)c1cccc(C(=O)N2c3ccccc3CC2C)n1 (stereo not drawn)	none
COC(CNC(=O)c1ccc(/C=C2/Sc3ccccc3N(Cc3cccc(C)c3)C2=O)cc1)OC	none
O=C(O)CN1C(=O)COc2ccccc21	none
C=CCN1C(=O)/C(=C/c2ccco2)C(=O)NC1=S	CapD inh -4.7
O=c1/c(=C/c2ccccc2)sc2nc(-c3ccccc3)nn12	none
CC(=O)Nc1ccc(NC(=O)c2ccco2)cc1	none
CCOC(=O)/C(C#N)=C/Nc1cc(C)no1	CapD inh -4.2
O=c1c2ccc(N/N=C/c3c4ccccc4cc4ccccc34)c3cccc(c32)c2nc3ccccc3n12	none
COc1ccccc1N(C(C)=O)S(=O)(=O)c1ccc(Cl)cc1	CapD inh -4.7
COc1ccc(C=C2C(=O)NC(=S)NC2=O)cc1Br	none
CCCOc1ccc(Cl)cc1C(=O)O	none
CN(C)c1ccc(N/C=C/C(=O)c2ccco2)cc1	none
CN(C)/C=C/C(=N)SCc1c(F)cccc1Cl	CapD inh -3.8
CCCNC(=O)c1c(C)cc(=O)oc1C	none
CCC(C)(C)c1cc2cc(NS(=O)(=O)c3ccc(Cl)cc3)ccc2[nH]1	none
Clc1cccc(Sc2ccc(Cc3ccc(Cl)cc3Cl)nn2)c1	none
CCOC(=O)c1c(NC(=O)CSc2nnc(CNC(=O)c3cccs3)n2-c2cccc(C)c2)sc2c1CCC2	none
O=S(=O)(c1ccc2c(c1)OCCO2)N1CC=C(c2ccccc2)CC1	none
CSc1n[nH]c(-c2ccccc2)n1	none
COC(=O)CNC(=O)c1ccccc1	none
CC(=O)N(C(C)=O)c1ncnc2sc3c(c12)CCCC3	CapD inh -5.4
COc1cc(/C=C2\SC(=O)N(Cc3ccc(Cl)cc3)C2=O)cc(OC)c1OC	none
CC(C)NC(=O)c1ccc2c(=O)n(Cc3ccco3)c(=S)[nH]c2c1	CapD inh -5.1
CCOC(=O)c1c(C)oc2ccc(OCC(=O)c3ccc(Br)cc3)cc12	none
CCC1CCCCN1C(=O)CSc1nnc(-c2ccc(Cl)cc2)o1 (stereo not drawn)	CapD inh -4.8
CC(=O)Oc1ccccc1N(C(C)=O)S(=O)(=O)c1ccc(C)cc1	none
